Experimental data as given in PubChem BioAssay.
Values without a mark were called inactive. No rule for the calls is given here.

Target: Pantothenate synthetase (Mycobacterium tuberculosis (strain ATCC 25618 / H37Rv)) (UniProt P9WIL5)
Experiment: Coupled enzyme confirmation of inhibitors against recombinant Mtb PanC (AID 375);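 also: 0% = full reaction with vehicle and 100% = no enzyme background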
Conditions: coupled enzyme assay; at 10 µM, active compounds read high

Sequence of Pantothenate synthetase (Mycobacterium tuberculosis (strain ATCC 25618 / H37Rv)) (P9WIL5 whole entry, looked up): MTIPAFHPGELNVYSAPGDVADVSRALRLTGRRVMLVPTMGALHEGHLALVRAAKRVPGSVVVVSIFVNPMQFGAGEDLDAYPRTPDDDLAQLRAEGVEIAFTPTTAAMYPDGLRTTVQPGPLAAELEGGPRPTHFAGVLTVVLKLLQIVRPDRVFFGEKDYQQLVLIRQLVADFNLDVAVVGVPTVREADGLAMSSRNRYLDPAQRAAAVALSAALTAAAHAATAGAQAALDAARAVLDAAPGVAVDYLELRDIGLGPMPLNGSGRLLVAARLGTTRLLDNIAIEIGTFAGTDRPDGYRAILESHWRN

First: COc1ccc(C(=O)Nn2c(C3CCC3)nc3ccccc3c2=O)c(OC)c1
Second: COc1ccc(C)cc1NC(=O)C1CCN(S(=O)(=O)c2cccc3cccnc23)CC1
The inhibition of the first is lower: 0% for the first, 19% for the second.

Going from S=C(c1ccc(N2CCOCC2)cc1)N1CCCCC1 to COc1ccc(CNC(=O)CN(C(=O)c2ccc(CN3CCOCC3)o2)C2CCCC2)cc1, the inhibition falls from 2% to 0%.

First: CCOC(=O)N1CCN(c2cc(=O)n(-c3ccccc3Cl)c(=O)[nH]2)CC1
Second: Nc1nc(N2CCCCC2)nc(N(c2ccccc2)c2ccccc2)n1
The inhibition of the first is lower: 0% for the first, 3% for the second.

CCc1c(C)c2ccc(OCC(=O)OC)cc2oc1=O and COC(=O)c1ccc(COc2ncnc3c(Cl)cc(Cl)cc23)o1 are the same in inhibition: 0% for the first, 0% for the second.

First: O=C1NC(Nc2ccccn2)(C(F)(F)F)C(=O)N1c1ccc(F)cc1 (configuration not stated)
Second: Cc1ccc(Cn2nnc(C(=O)Nc3cccc(C)c3C)c2N)cc1
The inhibition of the first is lower: 0% for the first, 5% for the second.

First: CC1(C)C2CCC1(CS(=O)(=O)NCc1ccc(C(=O)O)cc1)C(=O)C2 (configuration not stated)
Second: CCc1nnc(NC(=O)C2CCN(c3nccc(C)n3)CC2)s1
The inhibition of the first is lower: 0% for the first, 8% for the second.

CC1(C)Cc2c(sc3c2C2=NCCN2C=N3)CO1 and COc1cc(CN2CCSCC2)cc(OC)c1OC are the same in inhibition: 0% for the first, 0% for the second.

Going from CON(C)c1nc(Oc2ccc(=O)[nH]n2)nc(N(C)C)n1 to CCOC(=O)CNC(=O)CSc1nc(N(C)C)nc(N2CCOCC2)n1, the inhibition rises from 1% to 6%.

CCOC(=O)CSc1nnc(NCC(=O)OC(C)C)c(=O)[nH]1 gave an inhibition of 4%.
